Experimental data as given in PubChem BioAssay (NCI).
The panel holds about 79,000 compounds, 15% with a hit somewhere; the sample as a whole holds those more often. A number with no mark means an inactive call. Active and inactive are the calls of the source. Cut-off read from the data, not from the text of the source: active = growth inhibition above about 70%; inactive = the rest.

Experiment: NCI Yeast Anticancer Drug Screen. Data for the mgt1 strain (AID 153)
Settings: S. cerevisiae mgt1 mutant growth inhibition; at 11.0 µM; stronger effect = higher value
In short: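 After exposure of the mgt1 yeast mutant to compound, growth was measured and reported as inhibition compared with vehicle controls.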

Structure (SMILES) | growth inhibition
O=CC=C(c1ccccc1)c1ccccc1 | 2%
FC(F)(F)c1nc2nc(Cl)c(Cl)nc2n1CCCN1CCOCC1 | 8%
BrCC[P+](c1ccccc1)(c1ccccc1)c1ccccc1 | -7%
N#CSc1ccc(S(N)(=O)=O)cc1 | -44%
O=[N+]([O-])c1ccc2nc3ccccc3cc2c1 | -1%
O=C(NC(Nc1ccc(F)c(Cl)c1)(C(F)(F)F)C(F)(F)F)C(C(F)(F)F)C(F)(F)F | 54%
O=C(/C=C\c1ccc(Cl)cc1Cl)c1cccs1 | -4%
O=C(NCCCCNCCCNC(=O)c1cc(-c2ccccc2)nc2ccccc12)c1cc(-c2ccccc2)nc2ccccc12 | -1%
NC(=NCc1ccccc1)N/N=C\c1ccnc2ccccc12 | 0%
CCCCN(CCCC)CCSc1ccc(Cl)cc1 | -5%
COc1cc(C2C3=C(COC3=O)Oc3cc4c(cc32)OCO4)ccc1O (stereo not drawn) | 0%
C#CCCCc1ccccc1 | -7%
CCc1ccc(NS(=O)(=O)c2ccccc2)c([N+](=O)[O-])c1 | 3%
COc1ccc(C2c3cc4c(cc3OC(C)(O)C2C)OCO4)c(OC)c1 (stereo not drawn) | -4%
COC(=O)c1ccc(CCC2=CC(=O)C(Br)=CC2=O)cc1 | -4%
NNC(=O)CCc1ccc2ccc3ccccc3c2c1 | -5%
Cn1c2ccccc2c(=O)c2cc(NC(=O)CCCCC(=O)Nc3ccc4c(c3)c(=O)c3ccccc3n4C)ccc21 | -9%
CC(CC(C)(C)[N+](C)(C)C)[N+](C)(C)C (stereo not drawn) | 2%
CC1CCN(CCC(=O)c2ccc(Cl)cc2)CC1 | 20%
CCCCCCCCCCCCCCC(C(=O)[O-])[n+]1ccccc1 (stereo not drawn) | 2%

Structure (SMILES) | growth inhibition
CNC1C(OC2C(OC3C(O)C(O)C(N=C(N)N)C(O)C3N=C(N)N)OC(C)C2(O)CO)OC(CO)C(O)C1O (stereo not drawn) | -6%
O=C(O)c1ccccc1-c1ccccc1C(=O)Nc1ccc2c(c1)Cc1ccccc1-2 | 19%
O=[N+]([O-])c1cccc2nc3ccccc3c(NCCCN3CCOCC3)c12 | 91% (active)
C=CC(C)(O)CCC1C(=C)C(O)CC2C(C)(C)CCCC12C (stereo not drawn) | -24%
CN1c2ccc(Cl)cc2C(=O)NC1c1ccc([N+](=O)[O-])s1 (stereo not drawn) | 23%
[O-][n+]1c2ccc(O)cc2nc2ccc(Br)cc21 | 46%
O=C1c2ccccc2-c2nc3ccccc3nc21 | -26%
CCCCN1C(=O)N(c2ccc(OCC)cc2)C2N(CCCC)C1C(C)(C)C2(C)C (stereo not drawn) | -6%
CO[C@H]1C[C@](C)(O)Cc2cc3c(c(O)c21)C(=O)c1c(O)cc2c(c1C3=O)O[C@@H]1O[C@@]2(C)[C@H](O)[C@@H](N(C)C)[C@@H]1O | -19%
COc1cc2c(cc1[N+](=O)[O-])C(=O)C(Br)(Br)CCC2 | 100% (active)
O=C1OC(CCl)CN1/N=C/c1ccc([N+](=O)[O-])o1 (stereo not drawn) | -3%
CN(C)CCOc1ccc2c(c1)C/C(=C/c1ncc([N+](=O)[O-])n1C)C2=O | 29%
CCCCCCCCCCCCCCCCCCN(C)CC(COP(=O)([O-])OCC[N+](C)(C)C)OC (stereo not drawn) | 97% (active)
CC(C)c1ccccc1NC(=O)/C(Cl)=C(\Cl)C(=O)O | 5%
O=[N+]([O-])C(=C(Sc1ccccc1)Sc1ccccc1)C(Cl)=C(Cl)Cl | 44%
C(=C\c1ccccc1)/COc1ccccc1C(N1CCOCC1)n1nc2ccccc2n1 (stereo not drawn) | 20%
O=C1C(Nc2ccccc2)=C(Oc2ccccc2)C(=O)c2ccccc21 | 2%
CCN(CC)CCN1C(=O)c2cccc3cc(OC)cc(c23)C1=O | -10%
CN(C)Cc1cc(N=Nc2ccc(Cl)cc2)cc(CN(C)C)c1O | 13%

Same assay, conditions: S. cerevisiae mgt1 mutant growth inhibition; at 33.0 µM; stronger effect = higher value

Structure (SMILES) | growth inhibition
O=CC=C(c1ccccc1)c1ccccc1 | 10%
FC(F)(F)c1nc2nc(Cl)c(Cl)nc2n1CCCN1CCOCC1 | 22%
BrCC[P+](c1ccccc1)(c1ccccc1)c1ccccc1 | 94% (active)
N#CSc1ccc(S(N)(=O)=O)cc1 | -62%
O=[N+]([O-])c1ccc2nc3ccccc3cc2c1 | 29%
O=C(NC(Nc1ccc(F)c(Cl)c1)(C(F)(F)F)C(F)(F)F)C(C(F)(F)F)C(F)(F)F | 94% (active)
O=C(/C=C\c1ccc(Cl)cc1Cl)c1cccs1 | 2%
O=C(NCCCCNCCCNC(=O)c1cc(-c2ccccc2)nc2ccccc12)c1cc(-c2ccccc2)nc2ccccc12 | 59%
NC(=NCc1ccccc1)N/N=C\c1ccnc2ccccc12 | 3%
CCCCN(CCCC)CCSc1ccc(Cl)cc1 | -5%
COc1cc(C2C3=C(COC3=O)Oc3cc4c(cc32)OCO4)ccc1O (stereo not drawn) | -5%
C#CCCCc1ccccc1 | 16%
CCc1ccc(NS(=O)(=O)c2ccccc2)c([N+](=O)[O-])c1 | 22%
COc1ccc(C2c3cc4c(cc3OC(C)(O)C2C)OCO4)c(OC)c1 (stereo not drawn) | -2%
COC(=O)c1ccc(CCC2=CC(=O)C(Br)=CC2=O)cc1 | -7%
NNC(=O)CCc1ccc2ccc3ccccc3c2c1 | -4%
Cn1c2ccccc2c(=O)c2cc(NC(=O)CCCCC(=O)Nc3ccc4c(c3)c(=O)c3ccccc3n4C)ccc21 | -3%
CC(CC(C)(C)[N+](C)(C)C)[N+](C)(C)C (stereo not drawn) | 1%
CC1CCN(CCC(=O)c2ccc(Cl)cc2)CC1 | 35%
CCCCCCCCCCCCCCC(C(=O)[O-])[n+]1ccccc1 (stereo not drawn) | -2%

Structure (SMILES) | growth inhibition
CNC1C(OC2C(OC3C(O)C(O)C(N=C(N)N)C(O)C3N=C(N)N)OC(C)C2(O)CO)OC(CO)C(O)C1O (stereo not drawn) | 17%
O=C(O)c1ccccc1-c1ccccc1C(=O)Nc1ccc2c(c1)Cc1ccccc1-2 | 65%
O=[N+]([O-])c1cccc2nc3ccccc3c(NCCCN3CCOCC3)c12 | 97% (active)
C=CC(C)(O)CCC1C(=C)C(O)CC2C(C)(C)CCCC12C (stereo not drawn) | 14%
CN1c2ccc(Cl)cc2C(=O)NC1c1ccc([N+](=O)[O-])s1 (stereo not drawn) | 97% (active)
[O-][n+]1c2ccc(O)cc2nc2ccc(Br)cc21 | 85% (active)
O=C1c2ccccc2-c2nc3ccccc3nc21 | -1%
CCCCN1C(=O)N(c2ccc(OCC)cc2)C2N(CCCC)C1C(C)(C)C2(C)C (stereo not drawn) | -7%
CO[C@H]1C[C@](C)(O)Cc2cc3c(c(O)c21)C(=O)c1c(O)cc2c(c1C3=O)O[C@@H]1O[C@@]2(C)[C@H](O)[C@@H](N(C)C)[C@@H]1O | -22%
COc1cc2c(cc1[N+](=O)[O-])C(=O)C(Br)(Br)CCC2 | 99% (active)
O=C1OC(CCl)CN1/N=C/c1ccc([N+](=O)[O-])o1 (stereo not drawn) | 1%
CN(C)CCOc1ccc2c(c1)C/C(=C/c1ncc([N+](=O)[O-])n1C)C2=O | 36%
CCCCCCCCCCCCCCCCCCN(C)CC(COP(=O)([O-])OCC[N+](C)(C)C)OC (stereo not drawn) | 99% (active)
CC(C)c1ccccc1NC(=O)/C(Cl)=C(\Cl)C(=O)O | 8%
O=[N+]([O-])C(=C(Sc1ccccc1)Sc1ccccc1)C(Cl)=C(Cl)Cl | 59%
C(=C\c1ccccc1)/COc1ccccc1C(N1CCOCC1)n1nc2ccccc2n1 (stereo not drawn) | 91% (active)
O=C1C(Nc2ccccc2)=C(Oc2ccccc2)C(=O)c2ccccc21 | 1%
CCN(CC)CCN1C(=O)c2cccc3cc(OC)cc(c23)C1=O | -4%
CN(C)Cc1cc(N=Nc2ccc(Cl)cc2)cc(CN(C)C)c1O | 26%
